Tests used:
Assay in all cases: relative growth (AUC of 72 h growth curve relative to DMSO control, dAUC) (ratio); higher = more growth (less inhibition), active = hit call of the paper
Conditions in all cases: 20 µM;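 active = growth AUC significantly below the DMSO wells by Dunnett test; inactive = the rest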
[1] = tested on: Prolinoborus 1 (Prolinoborus fasciculus)
Procedure, shortened: (§1)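 Whole sediment communities and bacterial isolates from Icelandic stream sediments and Silwood Park soil were brought to carrying capacity in Luria–Bertani medium. They were then diluted 1:100 into 96-well plates with each chemical at 20 µM in 1% DMSO, and A600 was recorded every hour for 72 h. The area under each growth curve, integrated by spline, was averaged across three biological replicates. This figure, divided by the mean of the DMSO controls, gives relative growth (dAUC).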

[2] = tested on: Pseudomonas 1 (Pseudomonas baetica)
Procedure, shortened: as §1

[3] = tested on: Pseudomonas 2 (Pseudomonas vancouverensis)
Procedure, shortened: as §1

[4] = tested on: Pseudomonas 3 (Pseudomonas mandelii)
Procedure, shortened: as §1

[5] = tested on: Pseudomonas 4 (Pseudomonas peli)
Procedure, shortened: as §1

[6] = tested on: Pseudomonas 5 (Pseudomonas baetica)
Procedure, shortened: as §1

[7] = tested on: Pseudomonas 6 (Pseudomonas sp.)
Procedure, shortened: as §1

[8] = tested on: Rhizobium 1 (Rhizobium herbae)
Procedure, shortened: as §1

[9] = tested on: Serratia 1 (Serratia sp. 2015-2462-01)
Procedure, shortened: as §1

[10] = tested on: Sphingomonas 2 (Sphingomonas sp.)
Procedure, shortened: as §1

Measured: relative growth

CNC(=O)c1cc(C#N)cc(C)c1NC(=O)c1cc(Br)nn1-c1ncccc1Cl
inactive: [1] 0.944 | [2] 0.962 | [3] 0.986 | [4] 1.01 | [5] 0.976 | [6] 1.06 | [7] 1.06 | [8] 0.961 | [9] 0.982 | [10] 1.05

N#Cc1sc2c(=O)c3ccccc3c(=O)c=2sc1C#N
inactive: [1] 1.03 | [2] 0.913 | [3] 0.929 | [5] 1.07 | [6] 0.962 | [7] 0.885 | [8] 1 | [9] 0.862 | [10] 1.01
active: [4] 0.887

CCOC(=O)CC(SP(=S)(OC)OC)C(=O)OCC (stereo not given)
inactive: [1] 1.01 | [2] 1.03 | [3] 1.05 | [4] 1.05 | [5] 1.04 | [6] 0.994 | [7] 1.09 | [8] 0.984 | [9] 1.01 | [10] 1.15

O=C(O)COc1ccc(Cl)cc1Cl
inactive: [1] 1.01 | [2] 0.923 | [3] 0.971 | [4] 1.04 | [5] 1.01 | [6] 0.997 | [7] 1.07 | [8] 1.03 | [9] 0.96 | [10] 1.04

CC(C)N1C(=O)N(c2ccccc2)CS/C1=N\C(C)(C)C
inactive: [1] 0.883 | [2] 1.05 | [3] 0.977 | [4] 1.02 | [5] 0.937 | [6] 1.03 | [7] 1.07 | [8] 0.931 | [9] 0.962 | [10] 1.05

CC1(C)C(C(=O)OC(C#N)c2cccc(Oc3ccccc3)c2)C1(C)C (stereo not given)
inactive: [1] 0.893 | [2] 1.08 | [3] 1 | [4] 1.04 | [5] 0.948 | [6] 1.01 | [7] 1.01 | [8] 1.05 | [9] 1 | [10] 0.98

CCCN(CCC)C(=O)SCc1ccccc1
inactive: [1] 1.01 | [2] 1.03 | [3] 1.05 | [4] 1.09 | [5] 0.979 | [6] 1.06 | [7] 1.13 | [8] 1.05 | [9] 0.998 | [10] 1.06

CCOc1ccc(C(C)(C)COCc2cccc(Oc3ccccc3)c2)cc1
inactive: [1] 0.909 | [2] 1.14 | [3] 0.998 | [4] 1.02 | [5] 0.914 | [6] 0.991 | [7] 1.02 | [8] 0.851 | [9] 0.956 | [10] 0.967

CCCN(CCOc1c(Cl)cc(Cl)cc1Cl)C(=O)n1ccnc1
inactive: [1] 0.93 | [2] 1.07 | [3] 0.984 | [4] 1.02 | [5] 0.964 | [6] 0.997 | [7] 1.03 | [8] 0.949 | [9] 0.985 | [10] 0.993

COc1cc(C)c(C(=O)c2c(OC)ccc(Br)c2C)c(OC)c1OC
inactive: [1] 1.01 | [2] 0.978 | [3] 1.01 | [4] 1 | [5] 1.02 | [6] 0.991 | [7] 0.939 | [8] 0.937 | [9] 1.02 | [10] 1.04

C#CCOc1ccc(CCNC(=O)C(OCC#C)c2ccc(Cl)cc2)cc1OC (stereo not given)
inactive: [1] 0.958 | [2] 0.979 | [3] 0.988 | [4] 1.02 | [5] 0.992 | [6] 0.985 | [7] 1.07 | [8] 1.06 | [9] 0.968 | [10] 1.13

CN/C(=N\[N+](=O)[O-])NCc1cnc(Cl)s1
inactive: [1] 0.937 | [2] 1.1 | [3] 0.964 | [4] 1.01 | [5] 0.974 | [6] 1.03 | [7] 1.09 | [8] 0.902 | [9] 0.931 | [10] 0.945

Clc1ccc(C(c2ccc(Cl)cc2)C(Cl)(Cl)Cl)cc1
inactive: [1] 1.08 | [2] 1.07 | [3] 0.992 | [4] 1.02 | [5] 0.985 | [6] 1.05 | [7] 1.16 | [8] 1.07 | [9] 1.05
active: [10] 0.0545

COP(=O)(NC(C)=O)SC (stereo not given)
inactive: [1] 1.03 | [2] 1.07 | [3] 1.02 | [4] 1.08 | [5] 1.02 | [6] 1.02 | [7] 1.14 | [8] 0.999 | [9] 0.992 | [10] 0.94

CC1COC(Cn2cncn2)(c2ccc(Oc3ccc(Cl)cc3)cc2Cl)O1 (stereo not given)
inactive: [1] 1.04 | [2] 1.06 | [3] 0.99 | [4] 1.06 | [5] 1.01 | [6] 1.03 | [7] 1.08 | [8] 0.952 | [9] 1.01 | [10] 1.06

O=[N+]([O-])/N=C1\NCCN1Cc1ccc(Cl)nc1
inactive: [1] 0.987 | [2] 0.857 | [3] 0.973 | [4] 1.04 | [5] 1.01 | [6] 0.978 | [7] 0.932 | [8] 0.991 | [9] 0.968 | [10] 0.979

CCSC(C)CC1CC(=O)C(/C(CC)=N/OC/C=C/Cl)=C(O)C1 (mixture of isomers)
inactive: [1] 0.983 | [2] 1.07 | [3] 0.999 | [4] 1.02 | [5] 1.01 | [6] 1.05 | [7] 1.14 | [8] 0.924 | [9] 0.973 | [10] 1.18

COc1ccc(C(=CC(=O)N2CCOCC2)c2ccc(Cl)cc2)cc1OC (mixture of isomers)
inactive: [1] 0.994 | [2] 1.09 | [3] 0.999 | [4] 1.03 | [5] 1.01 | [6] 0.972 | [7] 0.951 | [8] 1.02 | [9] 0.978 | [10] 1.12

COP(N)(=O)SC (stereo not given)
inactive: [1] 0.972 | [2] 1.04 | [3] 0.982 | [4] 1.06 | [5] 0.995 | [6] 1.1 | [7] 1.06 | [8] 0.973 | [9] 0.965 | [10] 0.675

COCC(=O)N(c1c(C)cccc1C)C(C)C(=O)OC (stereo not given)
inactive: [1] 0.923 | [2] 1.06 | [3] 1.01 | [4] 1 | [5] 0.995 | [6] 1.02 | [7] 1.03 | [8] 0.907 | [9] 0.994 | [10] 1.05

CO/C=C(/C(=O)OC)c1ccccc1COc1cccc(C(F)(F)F)n1
inactive: [1] 0.929 | [2] 1.02 | [3] 0.958 | [4] 0.991 | [5] 0.97 | [6] 1.05 | [7] 1.11 | [8] 0.96 | [9] 0.966 | [10] 1

COc1cccc(C(=O)NN(C(=O)c2cc(C)cc(C)c2)C(C)(C)C)c1C
inactive: [1] 0.981 | [2] 1.04 | [3] 1.01 | [4] 1.04 | [5] 0.987 | [6] 1.05 | [7] 1.12 | [8] 0.96 | [9] 0.934 | [10] 0.977

CC1(C)C(C=C(Cl)Cl)C1C(=O)OCc1cccc(Oc2ccccc2)c1 (stereo not given)
inactive: [1] 0.985 | [2] 1.13 | [3] 0.97 | [4] 1 | [5] 0.979 | [6] 1.05 | [7] 1.13 | [8] 0.958 | [9] 0.964 | [10] 1.02

COC(=O)N(C(=O)N1CO[C@@]2(C(=O)OC)Cc3cc(Cl)ccc3C2=N1)c1ccc(OC(F)(F)F)cc1
inactive: [1] 1 | [2] 1.02 | [3] 0.991 | [4] 1.04 | [5] 1.01 | [6] 0.965 | [7] 0.966 | [8] 1 | [9] 0.967 | [10] 0.861

COCC(=O)N(c1c(C)cccc1C)[C@H](C)C(=O)OC
inactive: [1] 0.988 | [2] 0.997 | [3] 0.974 | [4] 1.09 | [5] 1.03 | [6] 1.01 | [7] 1.01 | [8] 1.13 | [9] 0.965 | [10] 1.02

CCc1cccc(C)c1N(C(=O)CCl)[C@@H](C)COC
inactive: [1] 1.01 | [2] 1.09 | [3] 0.996 | [4] 1 | [5] 0.993 | [6] 1.03 | [7] 1.13 | [8] 0.952 | [9] 0.985 | [10] 0.791

Cc1cc(C)nc(Nc2ccccc2)n1
inactive: [1] 0.979 | [2] 0.925 | [3] 0.956 | [4] 1.03 | [5] 0.947 | [6] 0.99 | [7] 1.03 | [8] 0.868 | [9] 0.937 | [10] 0.984

CC(C)(C)C(O)(CCc1ccc(Cl)cc1)Cn1cncn1 (stereo not given)
inactive: [1] 0.931 | [2] 1.15 | [3] 0.962 | [4] 1.03 | [5] 0.94 | [6] 0.979 | [7] 1.05 | [8] 0.918 | [9] 0.943 | [10] 1.06

From the supplement of paper PMC12067926
